Screening data: PubChem BioAssay, National Center for Advancing Translational Sciences (NCATS)
TDP1 block – qHTS Assay for Inhibitors of Tyrosyl-DNA Phosphodiesterase (TDP1); recombinant TDP1, AlphaScreen DNA substrate cleavage; hit rate 0.28% among 350,000; Potency, µM (highest dose often 130 µM), usual class: inhibitors; Tyrosyl-DNA phosphodiesterase 1 (Homo sapiens), Q9NUW8; further: nearly all actives have a fitted effect of over 40% in size
Target sequence (Q9NUW8 whole entry, looked up): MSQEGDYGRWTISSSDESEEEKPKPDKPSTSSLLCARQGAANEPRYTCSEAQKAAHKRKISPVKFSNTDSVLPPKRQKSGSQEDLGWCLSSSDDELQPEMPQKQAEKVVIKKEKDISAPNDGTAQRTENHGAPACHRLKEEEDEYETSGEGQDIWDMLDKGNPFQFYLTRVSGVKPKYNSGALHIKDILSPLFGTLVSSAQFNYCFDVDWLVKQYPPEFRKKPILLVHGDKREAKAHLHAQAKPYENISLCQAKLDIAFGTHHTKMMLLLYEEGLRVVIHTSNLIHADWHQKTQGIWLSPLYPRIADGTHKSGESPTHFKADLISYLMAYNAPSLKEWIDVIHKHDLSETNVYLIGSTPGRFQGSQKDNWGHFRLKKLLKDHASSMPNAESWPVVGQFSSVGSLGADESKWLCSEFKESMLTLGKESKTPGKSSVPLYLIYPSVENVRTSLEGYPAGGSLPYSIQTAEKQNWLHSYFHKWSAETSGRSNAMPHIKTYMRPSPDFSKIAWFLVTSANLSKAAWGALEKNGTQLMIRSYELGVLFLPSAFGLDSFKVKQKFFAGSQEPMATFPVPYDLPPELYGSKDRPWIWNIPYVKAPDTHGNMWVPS
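Enzyme-compound mixtures sat 15 min at room temperature, followed by a 5 min reaction with 15 nM final substrate and 10 min with AlphaScreen beads. Recombinant human Tdp1 was used at 1 nM final.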
DT40 TDP1 no CPT – qHTS for Inhibitors of human tyrosyl-DNA phosphodiesterase 1 (TDP1): qHTS in cells in absence of CPT. Potency, µM (top dose mostly 46.2 µM), usual class: inhibitors. AID 686978, 2013. hit rate 15% among 420,000. DT40 Tdp1-/- hTDP1 cells, no CPT, ATP luminescence, 48 h; further: nearly all actives have a fitted effect of over 55% in size
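Luminescent ATP content (CellTiter-Glo) served as the growth readout. Knockout chicken DT40 cells expressing human TDP1 were exposed to compounds without camptothecin for a minimum 48 hr at 37 °C.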
TDP1 cell CPT – qHTS for Inhibitors of human tyrosyl-DNA phosphodiesterase 1 (TDP1): qHTS in cells in presence of CPT. hit rate 12% among 420,000. Potency, µM (series often up to 46.2 µM), most hits filed as inhibitors. AID 686979, 2013. chicken DT40 Tdp1-/-;hTDP1 cells + 20 nM CPT, ATP luminescence, 48 h; further: nearly all actives have a fitted effect of over 55% in size
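Cell growth measured by CellTiter-Glo luminescence after a minimum 48 h, 37 C compound exposure with 20 nM CPT in Tdp1-knockout DT40 cells stably expressing hTDP1, seeded 400/well; qHTS titration format.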
ClpP mod – qHTS Assay for Activators of ClpP | purified B. subtilis ClpP, FRET peptide cleavage, 20 min | Potency, µM (highest dose often 57.5 µM) | hit rate 1.9% among 340,000 | AID 651965, 2013; active means well fitted falling curve with a large enough effect; inconclusive means small, poorly fitted or top-dose-only effect; inactive means no such curve, though single readings can be large or run the other way; further: the source files actives as falling curves though it sought activators and does not explain the sign; nearly all actives have a fitted effect of over 65% in size
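ClpP 10 microg/mL final, pH 8 Tris/KCl buffer with BSA, glycerol, Tween-20; compound pinned in; FRET-FV substrate; RT 20 min; Ex320/Em430; ΔFRET vs ADEP 5.8 microM, DMSO, no enzyme.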
Each line names hits and unclear results; the compound was inactive in the other large screens. Shown are actives, neighbours in structure and some others; about 17% of the full set was active somewhere. Unless noted, the call rests on the fitted dose curve; in most records, active means well fitted curve in the direction sought with a large enough effect; inconclusive means small, poorly fitted or top-dose-only effect, or another doubt; inactive means no such curve, though single readings can be large; an effect the other way counts as inactive or inconclusive.

CCC(=O)NC[C@H](Cc1ccc(OCCc2nc(-c3ccccc3)oc2C)cc1)N/C(C)=C\C(=O)c1ccc(C(F)(F)F)cc1	none (no result: DT40 TDP1 no CPT, TDP1 cell CPT, ClpP mod)
COC(=O)CSc1nnc2n(C3CCCCC3)c(=O)c3c4c(sc3n12)CCCC4	DT40 TDP1 no CPT inconclusive, TDP1 cell CPT 29µM
CCOc1ccc(-n2cc(-c3ccccc3)c3c(NCc4ccc(F)cc4)ncnc32)cc1	DT40 TDP1 no CPT 11.6µM, TDP1 cell CPT 18.4µM
CCCCN(CC)Cc1c(O)ccc2c3c(c(=O)oc12)CCC3	none
COc1cc(CNCc2ccccn2)ccc1OCc1cccc(Cl)c1	DT40 TDP1 no CPT inconclusive, TDP1 cell CPT inconclusive
Clc1ccc(/C=N/N2CCN(Cc3ccccc3Cl)CC2)cc1	DT40 TDP1 no CPT inconclusive (no result: ClpP mod)
CCn1c(SCC(N)=O)nc2sc3c(c2c1=O)CCN(C)C3	DT40 TDP1 no CPT 13µM, TDP1 cell CPT 23µM (no result: ClpP mod)
Cc1cccc(OCCCC(=O)Nc2ccc(Cl)c(S(=O)(=O)N3CCOCC3)c2)c1	DT40 TDP1 no CPT 12µM, TDP1 cell CPT 23µM
C/C(=C1/C=Nc2ccccc21)c1ccc(N(C)C)cc1	DT40 TDP1 no CPT 10µM, TDP1 cell CPT 7.9µM (no result: TDP1 block)
COc1ccc(-c2nn(-c3ccccc3)cc2/C=C/C(=O)NCCCn2ccnc2)cc1OC	DT40 TDP1 no CPT 14.6µM
Cc1nc2c(nc1C)C(=O)c1ccccc1C2=O	DT40 TDP1 no CPT 4.61µM, TDP1 cell CPT 3.66µM (no result: TDP1 block)
N#C/C(=C\c1cccc(O)c1)C(=O)Nc1ccc2c(c1)OCCO2	TDP1 cell CPT inconclusive
CCCC(c1nnnn1Cc1ccc(OC)cc1)N1CCN(c2ccccc2OC)CC1 (centres undefined)	DT40 TDP1 no CPT 20.6µM, TDP1 cell CPT inconclusive
Cc1cccc(CCNC(=O)CCc2c(C)nc3c(-c4ccc(F)cc4)c(C)nn3c2C)c1	DT40 TDP1 no CPT 9.2µM, TDP1 cell CPT inconclusive
CN(C)c1ccc(CNC(=O)c2ccc3nc(Cc4ccccc4)oc3c2)cc1	DT40 TDP1 no CPT 20.6µM, TDP1 cell CPT inconclusive
CCN(Cc1ccccc1)Cc1c(O)ccc2c(=O)c(-c3ccccc3OC)c(C(F)(F)F)oc12	DT40 TDP1 no CPT 25.9µM, TDP1 cell CPT inconclusive (no result: TDP1 block)
CCCCc1nc(Cl)c(C#N)c2c1CSC(C)(C)C2	none
CC1(C)CC(=O)C=C(NNC(=O)c2ccccc2)C1	none
Cc1cnc(C)c(-c2ccc(O)c(CN3CCN(C=O)CC3)c2)n1	none (no result: TDP1 block, ClpP mod)
COc1cccc(CCNC(=O)CC2C(=O)NCCN2Cc2ccc(C)o2)c1 (centres undefined)	none
CCOc1ccc2nc(NC(=O)C3CCCO3)sc2c1 (centres undefined)	none
CCN(CC)S(=O)(=O)c1ccc2[nH]cc(C(=O)NCCN3CCCCCC3)c(=O)c2c1	ClpP mod inconclusive
Cc1ccc(S(=O)(=O)N2CCN(c3ccnc4cc(Cl)ccc34)CC2)cc1	DT40 TDP1 no CPT 23µM, TDP1 cell CPT 23µM, ClpP mod inconclusive
C=C1C=C(C(F)F)n2ncc(C(=O)NCc3ccc(Cl)cc3)c2N1	none (no result: TDP1 block)
CSc1nc(SCC(=O)NCc2ccco2)c2c3c(sc2n1)CN(C)CC3	none (no result: TDP1 block)
O=C1CC(c2ccccc2)Cc2[nH]c(=O)c(-c3nc(-c4ccc(Cl)c(Cl)c4)cs3)cc21 (centres undefined)	DT40 TDP1 no CPT 2.3µM, TDP1 cell CPT 3.3µM
CCCCN(C)S(=O)(=O)c1cc(Br)cc2c1N(C(=O)C1CC1)CC2	DT40 TDP1 no CPT 3.7µM, TDP1 cell CPT 8.2µM
CCN(CC)c1ccc(S(=O)(=O)N2CCCCC2)cc1NC(=O)CSCc1c(C)noc1C	DT40 TDP1 no CPT inconclusive, TDP1 cell CPT inconclusive (no result: TDP1 block)
CC(=O)N1CCc2c(sc3c2c(=O)n(-c2cc(Cl)ccc2C)c(=O)n3Cc2ccccc2F)C1	DT40 TDP1 no CPT inconclusive, TDP1 cell CPT inconclusive
COc1ccccc1C(c1nnnn1C(C)(C)C)N1CCCCCC1 (centres undefined)	DT40 TDP1 no CPT 18µM, TDP1 cell CPT 21µM
CCn1c(SC(C)C(=O)OC)nnc1-c1c[nH]c2ccccc12 (centres undefined)	DT40 TDP1 no CPT 23.1µM, TDP1 cell CPT inconclusive
O=C(NN1C(=O)c2ccccc2NC1c1ccc([N+](=O)[O-])o1)c1ccccc1 (centres undefined)	DT40 TDP1 no CPT 16µM, TDP1 cell CPT inconclusive (no result: ClpP mod)
CCN1C(=O)[C@H]2[C@@H](c3ccc(SC4CCCCC4)c(OC)c3)N3CCCC[C@@]3(C(=O)OC)[C@H]2C1=O	DT40 TDP1 no CPT 23µM, TDP1 cell CPT inconclusive
O=C(NCCN1CCC(Cc2ccccc2)CC1)C1CCN(S(=O)(=O)N2CCC3(CC2)OCCO3)CC1	DT40 TDP1 no CPT 18µM, TDP1 cell CPT 15µM
